Assay in all cases: DAPPL (digital affinity profiling via proximity ligation, sequencing); 10 mM Tris-HCl pH 7.5, 50 mM NaCl, 1 mM DTT, 4% glycerol, room temperature, 30 min; GST-TFs on glutathione beads, 16-mer random dsDNA library, 0.1% formaldehyde crosslink after washing; high values mean tight binding
For one assay, the target named is T1, FLI1 (Homo sapiens, UniProt Q01543 1-452).
T1 sequence: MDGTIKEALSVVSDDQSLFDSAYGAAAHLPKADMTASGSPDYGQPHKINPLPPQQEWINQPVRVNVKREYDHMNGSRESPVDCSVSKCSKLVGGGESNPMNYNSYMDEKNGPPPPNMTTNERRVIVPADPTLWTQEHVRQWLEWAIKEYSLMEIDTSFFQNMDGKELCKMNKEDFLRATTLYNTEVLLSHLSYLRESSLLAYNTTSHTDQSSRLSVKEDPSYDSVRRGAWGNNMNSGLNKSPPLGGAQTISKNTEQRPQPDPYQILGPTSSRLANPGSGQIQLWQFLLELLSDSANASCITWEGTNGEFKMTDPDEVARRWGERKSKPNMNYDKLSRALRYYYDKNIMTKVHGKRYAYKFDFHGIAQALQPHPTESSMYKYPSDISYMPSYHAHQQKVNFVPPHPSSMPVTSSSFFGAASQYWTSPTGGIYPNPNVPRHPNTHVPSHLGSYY
The note with it: protein: recombinant; tags: N-terminal GST; dsDNA, one strand shown. The method, boiled down: (§1)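 Binding signal is each hexamer's read frequency for a factor divided by its frequency in the tag-only sample. The factors were GST-fused human transcription factors from yeast, captured on glutathione beads, DNA-barcoded and pooled with that sample. Pools were incubated with 200 nmole of a random double-stranded 16-mer DNA library in Tris/NaCl/DTT/glycerol buffer at room temperature for 30 min, then washed, crosslinked with 0.1% formaldehyde, proximity-ligated with BsaI/T4 ligase (1 h, 37 °C), PCR-amplified and sequenced on an Illumina NextSeq500.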

In a further assay the target is T2, ELK1 (Homo sapiens, UniProt P19419 1-428).
T2 sequence: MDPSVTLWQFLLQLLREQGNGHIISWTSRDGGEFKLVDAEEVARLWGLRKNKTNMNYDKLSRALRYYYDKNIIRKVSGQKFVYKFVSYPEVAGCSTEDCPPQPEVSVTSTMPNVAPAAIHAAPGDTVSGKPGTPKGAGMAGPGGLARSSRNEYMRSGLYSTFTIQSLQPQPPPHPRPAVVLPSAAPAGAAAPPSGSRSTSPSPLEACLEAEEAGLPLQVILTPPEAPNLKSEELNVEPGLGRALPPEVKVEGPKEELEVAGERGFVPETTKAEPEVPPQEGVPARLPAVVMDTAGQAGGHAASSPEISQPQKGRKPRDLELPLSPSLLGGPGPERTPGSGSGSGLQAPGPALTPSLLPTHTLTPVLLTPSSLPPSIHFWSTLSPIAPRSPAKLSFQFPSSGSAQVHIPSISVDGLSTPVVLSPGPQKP
The note with it: protein: recombinant; tags: N-terminal GST; dsDNA, one strand shown. The essentials:
as §1

The target of the next assay is T3, GABPA (Homo sapiens, UniProt Q06546 1-454).
T3 sequence: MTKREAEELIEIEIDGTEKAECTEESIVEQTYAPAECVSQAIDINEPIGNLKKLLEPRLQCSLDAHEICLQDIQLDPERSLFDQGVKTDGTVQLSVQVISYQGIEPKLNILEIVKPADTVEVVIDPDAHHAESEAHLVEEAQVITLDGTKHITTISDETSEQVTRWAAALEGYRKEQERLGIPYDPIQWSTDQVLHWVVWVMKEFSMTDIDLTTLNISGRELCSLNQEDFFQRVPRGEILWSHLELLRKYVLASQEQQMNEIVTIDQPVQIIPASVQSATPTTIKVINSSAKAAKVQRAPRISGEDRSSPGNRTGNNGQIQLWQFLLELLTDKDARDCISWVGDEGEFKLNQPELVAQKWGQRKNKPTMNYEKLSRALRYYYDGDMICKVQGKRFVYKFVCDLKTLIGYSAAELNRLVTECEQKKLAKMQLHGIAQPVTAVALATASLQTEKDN
The settings on record: protein: recombinant; tags: N-terminal GST; dsDNA, one strand shown. The method, boiled down:
as §1

The target in a further assay is T4, ERG (Homo sapiens, UniProt P11308 1-479).
T4 sequence: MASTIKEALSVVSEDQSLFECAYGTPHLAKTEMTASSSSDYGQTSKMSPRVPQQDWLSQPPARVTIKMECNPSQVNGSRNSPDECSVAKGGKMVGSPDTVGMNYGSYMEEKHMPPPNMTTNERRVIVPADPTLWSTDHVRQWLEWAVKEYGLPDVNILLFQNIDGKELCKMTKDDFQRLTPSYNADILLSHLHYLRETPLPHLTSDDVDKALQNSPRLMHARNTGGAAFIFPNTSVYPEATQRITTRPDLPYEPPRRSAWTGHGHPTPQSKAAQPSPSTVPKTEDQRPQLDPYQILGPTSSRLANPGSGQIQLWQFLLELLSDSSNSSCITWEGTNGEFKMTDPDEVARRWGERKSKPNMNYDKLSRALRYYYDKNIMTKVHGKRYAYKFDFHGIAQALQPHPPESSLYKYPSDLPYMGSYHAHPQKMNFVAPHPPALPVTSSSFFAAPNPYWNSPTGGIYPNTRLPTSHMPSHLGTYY
The settings on record: protein: recombinant; tags: N-terminal GST; dsDNA, one strand shown. The method, boiled down:
as §1

Another assay addresses ELF1 (Homo sapiens, UniProt P32519 1-619). The settings on record: protein: recombinant; tags: N-terminal GST; dsDNA, one strand shown. The method, boiled down: as §1
The target of a further assay is T5, EHF (Homo sapiens, UniProt Q9NZC4 1-300).
T5 sequence: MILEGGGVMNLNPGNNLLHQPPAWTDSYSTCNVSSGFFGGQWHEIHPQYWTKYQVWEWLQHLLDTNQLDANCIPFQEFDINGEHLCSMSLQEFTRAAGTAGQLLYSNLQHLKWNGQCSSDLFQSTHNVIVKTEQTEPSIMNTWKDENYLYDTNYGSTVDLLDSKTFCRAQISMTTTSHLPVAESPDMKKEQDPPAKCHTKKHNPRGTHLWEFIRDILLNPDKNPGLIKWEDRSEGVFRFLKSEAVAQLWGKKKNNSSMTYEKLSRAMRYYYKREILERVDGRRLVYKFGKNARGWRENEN
The settings on record: protein: recombinant; tags: N-terminal GST; dsDNA, one strand shown. The method, boiled down:
as §1

A further assay deals with SPI1 (Homo sapiens, UniProt P17947 1-270). The note with it: protein: recombinant; tags: N-terminal GST; dsDNA, one strand shown. The essentials:
as §1

A further assay deals with SPIB (Homo sapiens, UniProt Q01892 1-262). The note with it: protein: recombinant; tags: N-terminal GST; dsDNA, one strand shown. The method, boiled down:
as §1

The next assay addresses T6, ELK3 (Homo sapiens, UniProt P41970 1-407).
T6 sequence: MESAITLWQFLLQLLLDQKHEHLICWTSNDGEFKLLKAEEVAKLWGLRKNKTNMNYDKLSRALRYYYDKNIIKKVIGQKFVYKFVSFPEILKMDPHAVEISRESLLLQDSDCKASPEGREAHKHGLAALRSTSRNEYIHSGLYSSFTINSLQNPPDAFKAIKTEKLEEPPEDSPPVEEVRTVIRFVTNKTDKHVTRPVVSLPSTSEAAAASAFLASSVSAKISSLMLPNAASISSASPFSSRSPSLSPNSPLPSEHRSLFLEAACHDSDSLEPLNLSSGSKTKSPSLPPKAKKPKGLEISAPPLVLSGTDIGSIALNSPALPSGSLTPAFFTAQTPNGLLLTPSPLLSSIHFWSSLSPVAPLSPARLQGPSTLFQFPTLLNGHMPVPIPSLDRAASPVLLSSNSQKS
The settings on record: protein: recombinant; tags: N-terminal GST; dsDNA, one strand shown. The method, boiled down: as §1

The target of the next assay is T7, FEV (Homo sapiens, UniProt Q99581 1-238).
T7 sequence: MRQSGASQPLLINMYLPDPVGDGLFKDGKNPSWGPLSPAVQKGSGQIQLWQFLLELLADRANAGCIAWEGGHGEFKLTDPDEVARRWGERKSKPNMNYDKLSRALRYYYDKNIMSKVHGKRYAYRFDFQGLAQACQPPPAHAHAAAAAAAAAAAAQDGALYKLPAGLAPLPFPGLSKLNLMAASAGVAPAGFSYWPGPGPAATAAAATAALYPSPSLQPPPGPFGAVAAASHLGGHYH
The note with it: protein: recombinant; tags: N-terminal GST; dsDNA, one strand shown. The method, boiled down:
as §1

For a further assay, the target named is ETV5 (Homo sapiens, UniProt P41161 1-510). The settings on record: protein: recombinant; tags: N-terminal GST; dsDNA, one strand shown. The method, boiled down:
as §1

In the next assay the target is HSF1 (Homo sapiens, UniProt Q00613 1-529). The settings on record: protein: recombinant; tags: N-terminal GST; chain copies: 3; dsDNA, one strand shown. The method, boiled down: as §1
The target of the next assay is T8, SPIC (Homo sapiens, UniProt Q8N5J4 1-248).
T8 sequence: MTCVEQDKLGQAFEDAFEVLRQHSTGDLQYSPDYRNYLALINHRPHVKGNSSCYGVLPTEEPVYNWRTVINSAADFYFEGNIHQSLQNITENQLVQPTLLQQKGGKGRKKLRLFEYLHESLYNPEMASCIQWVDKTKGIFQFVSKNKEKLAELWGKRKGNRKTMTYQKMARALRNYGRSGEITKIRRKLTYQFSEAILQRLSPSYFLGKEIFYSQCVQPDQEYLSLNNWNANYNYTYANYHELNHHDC
The settings on record: protein: recombinant; tags: N-terminal GST; dsDNA, one strand shown. The essentials: as §1

A further assay has as its target ELF4 (Homo sapiens, UniProt Q99607 1-663). The note with it: protein: recombinant; tags: N-terminal GST; dsDNA, one strand shown. The essentials: as §1
A further assay deals with T9, ELK4 (Homo sapiens, UniProt P28324-2 1-405).
T9 sequence: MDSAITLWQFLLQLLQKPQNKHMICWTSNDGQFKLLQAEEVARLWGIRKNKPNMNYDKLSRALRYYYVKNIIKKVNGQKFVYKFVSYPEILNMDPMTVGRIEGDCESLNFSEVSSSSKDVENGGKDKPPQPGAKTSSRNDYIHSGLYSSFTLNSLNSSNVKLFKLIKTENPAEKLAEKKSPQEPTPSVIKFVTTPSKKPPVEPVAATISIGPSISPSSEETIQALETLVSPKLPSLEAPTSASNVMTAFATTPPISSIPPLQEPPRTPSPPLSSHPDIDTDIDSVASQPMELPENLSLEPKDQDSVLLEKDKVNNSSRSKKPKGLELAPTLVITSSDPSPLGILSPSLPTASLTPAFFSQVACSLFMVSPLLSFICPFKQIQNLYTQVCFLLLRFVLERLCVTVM
The note with it: protein: recombinant; tags: N-terminal GST; dsDNA, one strand shown. The method, boiled down: as §1

In the next assay the target is T10, ETV2 (Homo sapiens, UniProt O00321 1-342).
T10 sequence: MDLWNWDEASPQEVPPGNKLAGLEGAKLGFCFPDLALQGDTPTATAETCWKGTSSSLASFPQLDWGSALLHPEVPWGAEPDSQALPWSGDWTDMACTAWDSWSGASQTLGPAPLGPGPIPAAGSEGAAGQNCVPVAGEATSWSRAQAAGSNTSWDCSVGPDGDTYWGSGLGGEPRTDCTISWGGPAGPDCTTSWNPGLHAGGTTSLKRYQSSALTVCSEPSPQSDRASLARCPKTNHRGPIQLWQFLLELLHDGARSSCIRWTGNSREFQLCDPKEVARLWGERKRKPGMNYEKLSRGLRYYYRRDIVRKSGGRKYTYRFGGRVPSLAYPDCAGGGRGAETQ
The settings on record: protein: recombinant; tags: N-terminal GST; dsDNA, one strand shown. The method, boiled down: as §1

The next assay has as its target T11, ELF3 (Homo sapiens, UniProt P78545 1-371).
T11 sequence: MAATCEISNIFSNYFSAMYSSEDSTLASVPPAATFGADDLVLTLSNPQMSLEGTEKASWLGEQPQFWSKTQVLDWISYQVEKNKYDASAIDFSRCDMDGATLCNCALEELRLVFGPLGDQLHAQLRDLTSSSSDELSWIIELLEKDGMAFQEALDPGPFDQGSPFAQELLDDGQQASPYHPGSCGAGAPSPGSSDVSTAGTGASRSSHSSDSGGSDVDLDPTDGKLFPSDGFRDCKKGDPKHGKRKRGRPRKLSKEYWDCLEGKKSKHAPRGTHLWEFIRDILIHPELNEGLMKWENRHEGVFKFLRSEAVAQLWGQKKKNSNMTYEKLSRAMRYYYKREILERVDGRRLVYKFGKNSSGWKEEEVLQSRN
The note with it: protein: recombinant; tags: N-terminal GST; dsDNA, one strand shown. The essentials:
as §1

In another assay the target is CRX (Homo sapiens, UniProt O43186 1-299). The settings on record: protein: recombinant; tags: N-terminal GST; dsDNA, one strand shown. The method, boiled down:
as §1

Another assay deals with ETV1 (Homo sapiens, UniProt P50549 1-477). The settings on record: protein: recombinant; tags: N-terminal GST; dsDNA, one strand shown. The method, boiled down: as §1
Chain of ETV1 (P50549 whole entry): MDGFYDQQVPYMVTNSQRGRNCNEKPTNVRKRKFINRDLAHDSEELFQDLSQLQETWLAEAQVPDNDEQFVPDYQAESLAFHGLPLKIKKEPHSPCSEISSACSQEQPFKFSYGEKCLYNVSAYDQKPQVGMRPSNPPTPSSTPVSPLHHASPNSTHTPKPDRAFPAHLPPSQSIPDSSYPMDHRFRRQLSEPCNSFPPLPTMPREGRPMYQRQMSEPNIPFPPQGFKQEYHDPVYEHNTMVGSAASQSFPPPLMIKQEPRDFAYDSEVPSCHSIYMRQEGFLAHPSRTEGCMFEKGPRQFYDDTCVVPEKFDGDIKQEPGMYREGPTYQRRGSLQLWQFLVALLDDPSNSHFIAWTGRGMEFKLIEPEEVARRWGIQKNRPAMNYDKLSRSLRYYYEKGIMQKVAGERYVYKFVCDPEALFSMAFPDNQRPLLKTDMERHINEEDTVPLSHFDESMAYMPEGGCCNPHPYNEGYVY

Chain of ETV5 (P41161 whole entry): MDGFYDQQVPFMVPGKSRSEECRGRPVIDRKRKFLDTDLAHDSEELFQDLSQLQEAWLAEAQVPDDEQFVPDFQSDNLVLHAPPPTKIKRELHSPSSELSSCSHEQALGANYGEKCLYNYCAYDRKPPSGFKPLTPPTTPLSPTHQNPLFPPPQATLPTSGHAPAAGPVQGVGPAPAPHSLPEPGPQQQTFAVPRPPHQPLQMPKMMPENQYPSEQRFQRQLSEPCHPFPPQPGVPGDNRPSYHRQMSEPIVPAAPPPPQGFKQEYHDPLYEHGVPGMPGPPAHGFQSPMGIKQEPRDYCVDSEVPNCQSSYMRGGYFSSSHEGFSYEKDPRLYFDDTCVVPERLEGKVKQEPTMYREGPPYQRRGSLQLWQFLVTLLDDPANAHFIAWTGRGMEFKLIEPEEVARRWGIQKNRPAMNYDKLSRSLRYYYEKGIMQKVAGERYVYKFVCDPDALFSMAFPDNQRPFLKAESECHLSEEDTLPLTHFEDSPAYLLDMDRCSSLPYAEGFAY
Chain of HSF1 (Q00613 whole entry): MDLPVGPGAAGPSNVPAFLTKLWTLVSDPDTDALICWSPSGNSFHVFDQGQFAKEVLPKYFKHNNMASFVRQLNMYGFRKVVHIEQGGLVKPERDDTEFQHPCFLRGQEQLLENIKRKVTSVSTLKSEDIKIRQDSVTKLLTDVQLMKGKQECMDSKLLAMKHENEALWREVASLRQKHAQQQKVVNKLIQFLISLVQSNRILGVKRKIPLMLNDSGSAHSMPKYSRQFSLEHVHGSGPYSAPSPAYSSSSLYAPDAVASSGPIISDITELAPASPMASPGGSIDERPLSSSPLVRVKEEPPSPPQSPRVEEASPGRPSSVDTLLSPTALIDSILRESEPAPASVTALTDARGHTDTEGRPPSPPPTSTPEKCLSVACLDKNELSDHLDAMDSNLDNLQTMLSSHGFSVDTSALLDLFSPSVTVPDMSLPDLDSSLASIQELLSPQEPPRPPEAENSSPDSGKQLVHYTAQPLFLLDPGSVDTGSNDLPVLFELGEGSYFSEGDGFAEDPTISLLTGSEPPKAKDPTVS
Chain of ELF4 (Q99607 whole entry): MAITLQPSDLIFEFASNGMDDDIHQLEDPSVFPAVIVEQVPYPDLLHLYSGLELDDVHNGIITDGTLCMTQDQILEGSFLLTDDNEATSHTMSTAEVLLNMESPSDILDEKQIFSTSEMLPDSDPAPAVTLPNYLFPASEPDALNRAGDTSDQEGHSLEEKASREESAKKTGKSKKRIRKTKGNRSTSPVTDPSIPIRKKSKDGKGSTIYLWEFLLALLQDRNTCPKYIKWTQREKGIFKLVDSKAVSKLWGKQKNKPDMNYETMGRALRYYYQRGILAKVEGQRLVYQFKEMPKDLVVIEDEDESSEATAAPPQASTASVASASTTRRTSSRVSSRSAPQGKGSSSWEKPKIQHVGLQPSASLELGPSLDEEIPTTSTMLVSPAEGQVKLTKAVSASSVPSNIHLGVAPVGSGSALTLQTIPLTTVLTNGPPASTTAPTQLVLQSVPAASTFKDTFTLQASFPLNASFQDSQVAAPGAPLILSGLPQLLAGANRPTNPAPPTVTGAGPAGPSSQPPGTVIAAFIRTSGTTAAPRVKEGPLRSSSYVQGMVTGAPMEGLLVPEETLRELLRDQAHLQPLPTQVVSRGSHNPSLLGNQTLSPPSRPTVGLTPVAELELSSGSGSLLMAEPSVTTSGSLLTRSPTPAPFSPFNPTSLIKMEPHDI
Chain of ELF1 (P32519 whole entry): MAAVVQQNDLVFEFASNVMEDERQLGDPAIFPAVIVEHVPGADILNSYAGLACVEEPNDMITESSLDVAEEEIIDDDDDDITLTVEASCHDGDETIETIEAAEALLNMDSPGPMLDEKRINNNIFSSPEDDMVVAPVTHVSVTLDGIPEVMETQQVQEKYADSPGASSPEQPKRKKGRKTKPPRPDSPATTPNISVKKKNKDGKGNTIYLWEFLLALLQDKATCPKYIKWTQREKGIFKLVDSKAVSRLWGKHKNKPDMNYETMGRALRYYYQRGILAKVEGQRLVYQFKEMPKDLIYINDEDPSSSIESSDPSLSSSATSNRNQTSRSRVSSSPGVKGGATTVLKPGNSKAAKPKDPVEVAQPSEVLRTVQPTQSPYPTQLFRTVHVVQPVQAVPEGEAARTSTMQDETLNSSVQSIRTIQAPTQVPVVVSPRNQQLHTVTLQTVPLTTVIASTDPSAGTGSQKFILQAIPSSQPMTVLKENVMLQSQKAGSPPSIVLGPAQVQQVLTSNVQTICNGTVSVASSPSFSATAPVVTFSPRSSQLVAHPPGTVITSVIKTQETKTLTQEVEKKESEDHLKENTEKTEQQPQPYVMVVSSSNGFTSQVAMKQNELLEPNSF
Chain of CRX (O43186 whole entry): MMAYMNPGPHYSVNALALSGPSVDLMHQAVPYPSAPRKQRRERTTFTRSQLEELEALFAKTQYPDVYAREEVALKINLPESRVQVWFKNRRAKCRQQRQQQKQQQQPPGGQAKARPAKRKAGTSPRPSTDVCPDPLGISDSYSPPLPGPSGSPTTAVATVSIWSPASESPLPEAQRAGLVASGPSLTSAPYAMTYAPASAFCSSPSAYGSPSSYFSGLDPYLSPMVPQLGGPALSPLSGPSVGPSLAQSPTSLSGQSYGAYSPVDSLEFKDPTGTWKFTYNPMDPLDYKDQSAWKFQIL
Chain of SPIB (Q01892 whole entry): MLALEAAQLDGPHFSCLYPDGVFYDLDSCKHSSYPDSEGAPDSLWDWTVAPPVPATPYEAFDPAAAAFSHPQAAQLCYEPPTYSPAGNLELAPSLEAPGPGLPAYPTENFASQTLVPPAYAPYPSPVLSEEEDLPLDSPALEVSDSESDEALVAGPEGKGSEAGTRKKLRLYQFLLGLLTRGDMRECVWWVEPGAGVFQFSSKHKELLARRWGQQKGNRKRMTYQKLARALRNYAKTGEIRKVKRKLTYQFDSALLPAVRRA

Consider TAAATA, for which the binding signal with FLI1 is 1.23 fold enrichment (6-mer frequency, TF over GST control); with ELK1 it was 1.18 fold enrichment (6-mer frequency, TF over GST control); in the assay with GABPA, 1.21 fold enrichment (6-mer frequency, TF over GST control); with ERG, 1.2 fold enrichment (6-mer frequency, TF over GST control); in the assay with ELF1, 1.21 fold enrichment (6-mer frequency, TF over GST control); with EHF, 1.23 fold enrichment (6-mer frequency, TF over GST control). Also, the binding signal in the assay with SPI1 is 1.29 fold enrichment (6-mer frequency, TF over GST control); with SPIB it was 1.35 fold enrichment (6-mer frequency, TF over GST control); in the assay with ELK3, 1.33 fold enrichment (6-mer frequency, TF over GST control); with FEV, 1.19 fold enrichment (6-mer frequency, TF over GST control); in the assay with ETV5, 1.27 fold enrichment (6-mer frequency, TF over GST control); in the assay with HSF1, 1.6 fold enrichment (6-mer frequency, TF over GST control). In addition, the binding signal is 1.17 fold enrichment (6-mer frequency, TF over GST control) in the assay with SPIC; 1.26 fold enrichment (6-mer frequency, TF over GST control) in the assay with ELF4; 1.27 fold enrichment (6-mer frequency, TF over GST control) with ELK4; 1.36 fold enrichment (6-mer frequency, TF over GST control) with ETV2; 1.3 fold enrichment (6-mer frequency, TF over GST control) in the assay with ELF3; 2.12 fold enrichment (6-mer frequency, TF over GST control) in the assay with CRX. In addition, in the assay with ETV1, the binding signal is 1.24 fold enrichment (6-mer frequency, TF over GST control).
